About 83,000 compounds went through this panel and 20% of them were active in at least one assay; those are over-represented in the sample as a whole.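 Single-dose data. Exposure time 48 hours. Values below 10 considered active.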 The source made the active and inactive calls.
These compounds were tested on 786-0 renal (assay: NCI-60 one-dose screen, 48 h (100 = growth as untreated, 0 = no growth, -100 = all killed)). Conditions: 10 µM unless noted.
In the case of O=c1c2ccccc2c2nccn2c2cc(Cl)ccc12, the growth is reported as 91.6% (inactive). In the case of COC(=O)[C@H]1[C@H]2C[C@@H]3c4[nH]c5cc(OC)ccc5c4CCN3C[C@H]2C[C@@H](OC(=O)/C=C/c2cc(OC)c(OC)c(OC)c2)[C@@H]1OC, the growth is reported as 58.9% (inactive). With COc1ccc(-c2c3c(N)nc(-c4ccncc4)nc3nc3c2c(C)nn3-c2ccccc2)cc1 the growth was 72.6% (inactive). Cc1cc(C)cc(S(=O)(=O)n2ccc(-c3ccc4c(c3)CCC(C)(C)O4)n2)c1 was tested, and the growth was 82.8% (inactive). In the case of O=C1C(=O)/C(=C/c2ccccc2)CCCCCC/C1=C/c1ccccc1, the growth is reported as 86.6% (inactive). For c1ccc2c(-c3nc4ccccc4[nH]3)cccc2c1, the growth was 55.5% (inactive). In the case of C/C(=C\CCc1ccoc1)CC/C=C(\C)CCCC1COC(=O)C1 (stereo not drawn), the growth is reported as 101% (inactive). In the case of N#CSCC1CC(O)(c2ccccc2)C(c2ccccc2)C(c2ccc(Cl)cc2)O1 (stereo not drawn), the growth is reported as -74.3% (active). In the case of COc1ccc(NC(=O)[C@@H]2C[C@H]2c2ccccc2)c(C(N)=O)c1, the growth is reported as 106% (inactive). For COc1ccc(NS(=O)(=O)N2CCCCC2)cc1, the growth was 109% (inactive). For COc1cccc(/C=C2\Cc3ccccc3C2=O)c1, the growth was 101% (inactive). In the case of CNCCCn1c2c(c3ccc(F)cc3c1=O)C(=O)c1cc(OC)cnc1-2, the growth is reported as -38.3% (active). For Cc1ccc(N/N=C(/C(=O)c2ccc(Cl)cc2)c2nc(C)cc(=O)[nH]2)cc1, the growth was 82.9% (inactive). For CCCCCCCC[Si](OCC)(OCC)OCC, the growth was 99.3% (inactive). CCC(=O)Nc1cc2c(cc1Cl)-c1ccccc1C2 was tested, and the growth was 91.5% (inactive). For COc1ccc2c(c1)c(CC(=O)[Se]C)c(C)n2C(=O)c1ccc(Cl)cc1, the growth was 9.49% (active). In the case of O=C(Nc1cccc(-n2cc(-c3ccncc3)c(-c3cc(O)cc(Cl)c3)n2)c1)Nc1ccc(Cl)c(Cl)c1, the growth is reported as -72.1% (active). CC(=O)c1ccc(NS(=O)(=O)c2ccc([N+](=O)[O-])cc2)cc1 was tested, and the growth was 105% (inactive). With O=C(C(=O)c1cc(Br)ccc1O)c1cc(Br)ccc1O the growth was 61.2% (inactive). In the case of O=C1NC(=O)/C(=C\c2ccco2)S1, the growth is reported as 99% (inactive). In the case of C/C(=C\CCc1ccoc1)CC/C=C(\C)CCCNc1ccc(F)cc1, the growth is reported as 95.1% (inactive). COc1cc(C(=O)c2cc3c(cc2C)OCO3)cc(OC)c1OC was tested, and the growth was 51.3% (inactive). In the case of CCOc1cc(/C=C/C(=O)CC(=O)/C=C/c2ccc(OC(=O)CNCCN(CC)CC)c(OCC)c2)ccc1OC(=O)CNCCN(CC)CC, the growth is reported as -91.6% (active). For Cc1nn2c(/C=C3/C(=O)Nc4cc(Cl)ccc43)c(-c3ccccc3)nc2s1, the growth was -74.8% (active). For O=C(c1ccccc1)C(CN1CCCCC1)c1ccccc1 (stereo not drawn), the growth was 1.38% (active). For Cc1nn(-c2ccccc2)cc1/C=C1\SC(N2CCCCC2)=NC1=O, the growth was 83.6% (inactive). For CN(C)c1ncnc2c1ncn2C1CCCCO1 (stereo not drawn), the growth was 99.4% (inactive). For CCOc1cc(/C=C/C(=O)C(C(=O)/C=C/c2ccc(OC(=O)CNc3nnc(C)s3)c(OCC)c2)C(=O)CNc2nnc(C)s2)ccc1OC(=O)CNc1nnc(C)s1, the growth was -73.7% (active). In the case of N#Cc1c(-c2ccccc2)cc(-c2ccccc2)n(CCCCCCC(=O)O)c1=O, the growth is reported as 105% (inactive). With COc1ccc(C2=NN(C=O)C(c3cccc(Nc4ccnc5cc(Cl)ccc45)c3)C2)cc1 (stereo not drawn) the growth was 28.5% (inactive). With COc1cc(/C=C/c2cc(/C=C/c3ccc(O)c(OC)c3)n(C(=O)Cc3ccccc3)n2)ccc1O the growth was 10.2% (inactive). In the case of O=C1c2cccc3c([N+](=O)[O-])ccc(c23)C(=O)N1CCCCl, the growth is reported as -83.8% [100 µM] (active). CCOC(=O)/C(=C/CC/C(C)=C/CC/C(C)=C/CCc1ccoc1)CC(=O)N1CCCCC1 was tested, and the growth was 86.3% (inactive). Clc1ccc2nc(CI)c(CI)nc2c1 was tested, and the growth was 0.747% (active). In the case of CNNc1ncnc2c1cnn2-c1ccc(S(N)(=O)=O)cc1, the growth is reported as 91.7% (inactive). Nc1nc2c(c(=O)[nH]1)C1(C(=O)Nc3ccccc31)c1c(nc(N)[nH]c1=O)N2 was tested, and the growth was 108% (inactive). With Cc1[nH]cnc1/C=C1\SC(N2CCCCC2)=NC1=O the growth was 94.7% (inactive). In the case of COc1cccc(-c2nc3cc(NC(=O)c4ccc(Cl)c(C#N)c4)ccc3o2)c1, the growth is reported as -92.1% (active). For N#Cc1ccc(-c2csc(Nc3ccc4nc5n(c(=O)c4c3)CCC5)n2)cc1, the growth was 104% (inactive).

These compounds were tested on COLO 205 colon in the same assay as above. Conditions: 10 µM unless noted.
O=c1c2ccccc2c2nccn2c2cc(Cl)ccc12 was tested, and the growth was 112% (inactive). In the case of COC(=O)[C@H]1[C@H]2C[C@@H]3c4[nH]c5cc(OC)ccc5c4CCN3C[C@H]2C[C@@H](OC(=O)/C=C/c2cc(OC)c(OC)c(OC)c2)[C@@H]1OC, the growth is reported as 67.6% (inactive). COc1ccc(-c2c3c(N)nc(-c4ccncc4)nc3nc3c2c(C)nn3-c2ccccc2)cc1 was tested, and the growth was 38.6% (inactive). With Cc1cc(C)cc(S(=O)(=O)n2ccc(-c3ccc4c(c3)CCC(C)(C)O4)n2)c1 the growth was 103% (inactive). With O=C1C(=O)/C(=C/c2ccccc2)CCCCCC/C1=C/c1ccccc1 the growth was 99.6% (inactive). c1ccc2c(-c3nc4ccccc4[nH]3)cccc2c1 was tested, and the growth was 24.6% (inactive). C/C(=C\CCc1ccoc1)CC/C=C(\C)CCCC1COC(=O)C1 (stereo not drawn) was tested, and the growth was 109% (inactive). With N#CSCC1CC(O)(c2ccccc2)C(c2ccccc2)C(c2ccc(Cl)cc2)O1 (stereo not drawn) the growth was -98.3% (active). With COc1ccc(NC(=O)[C@@H]2C[C@H]2c2ccccc2)c(C(N)=O)c1 the growth was 106% (inactive). With COc1ccc(NS(=O)(=O)N2CCCCC2)cc1 the growth was 105% (inactive). COc1cccc(/C=C2\Cc3ccccc3C2=O)c1 was tested, and the growth was 115% (inactive). CNCCCn1c2c(c3ccc(F)cc3c1=O)C(=O)c1cc(OC)cnc1-2 was tested, and the growth was -33.1% (active). With Cc1ccc(N/N=C(/C(=O)c2ccc(Cl)cc2)c2nc(C)cc(=O)[nH]2)cc1 the growth was 116% (inactive). For CCCCCCCC[Si](OCC)(OCC)OCC, the growth was 108% (inactive). With CCC(=O)Nc1cc2c(cc1Cl)-c1ccccc1C2 the growth was 99.4% (inactive). With COc1ccc2c(c1)c(CC(=O)[Se]C)c(C)n2C(=O)c1ccc(Cl)cc1 the growth was 50.1% (inactive). In the case of O=C(Nc1cccc(-n2cc(-c3ccncc3)c(-c3cc(O)cc(Cl)c3)n2)c1)Nc1ccc(Cl)c(Cl)c1, the growth is reported as 22.4% (inactive). For CC(=O)c1ccc(NS(=O)(=O)c2ccc([N+](=O)[O-])cc2)cc1, the growth was 106% (inactive). For O=C(C(=O)c1cc(Br)ccc1O)c1cc(Br)ccc1O, the growth was 100% (inactive). With O=C1NC(=O)/C(=C\c2ccco2)S1 the growth was 91.4% (inactive). For C/C(=C\CCc1ccoc1)CC/C=C(\C)CCCNc1ccc(F)cc1, the growth was 98.1% (inactive). COc1cc(C(=O)c2cc3c(cc2C)OCO3)cc(OC)c1OC was tested, and the growth was -49.9% (active). With CCOc1cc(/C=C/C(=O)CC(=O)/C=C/c2ccc(OC(=O)CNCCN(CC)CC)c(OCC)c2)ccc1OC(=O)CNCCN(CC)CC the growth was -51.3% (active). With Cc1nn2c(/C=C3/C(=O)Nc4cc(Cl)ccc43)c(-c3ccccc3)nc2s1 the growth was 21.8% (inactive). In the case of O=C(c1ccccc1)C(CN1CCCCC1)c1ccccc1 (stereo not drawn), the growth is reported as 10.1% (inactive). Cc1nn(-c2ccccc2)cc1/C=C1\SC(N2CCCCC2)=NC1=O was tested, and the growth was 66.9% (inactive). With CN(C)c1ncnc2c1ncn2C1CCCCO1 (stereo not drawn) the growth was 98.3% (inactive). With CCOc1cc(/C=C/C(=O)C(C(=O)/C=C/c2ccc(OC(=O)CNc3nnc(C)s3)c(OCC)c2)C(=O)CNc2nnc(C)s2)ccc1OC(=O)CNc1nnc(C)s1 the growth was -55% (active). N#Cc1c(-c2ccccc2)cc(-c2ccccc2)n(CCCCCCC(=O)O)c1=O was tested, and the growth was 111% (inactive). With COc1ccc(C2=NN(C=O)C(c3cccc(Nc4ccnc5cc(Cl)ccc45)c3)C2)cc1 (stereo not drawn) the growth was 0.0234% (active). COc1cc(/C=C/c2cc(/C=C/c3ccc(O)c(OC)c3)n(C(=O)Cc3ccccc3)n2)ccc1O was tested, and the growth was -64.3% (active). In the case of O=C1c2cccc3c([N+](=O)[O-])ccc(c23)C(=O)N1CCCCl, the growth is reported as -80.4% [100 µM] (active). With CCOC(=O)/C(=C/CC/C(C)=C/CC/C(C)=C/CCc1ccoc1)CC(=O)N1CCCCC1 the growth was 1.9% (active). With Clc1ccc2nc(CI)c(CI)nc2c1 the growth was 0% (active). CNNc1ncnc2c1cnn2-c1ccc(S(N)(=O)=O)cc1 was tested, and the growth was 120% (inactive). Nc1nc2c(c(=O)[nH]1)C1(C(=O)Nc3ccccc31)c1c(nc(N)[nH]c1=O)N2 was tested, and the growth was 102% (inactive). With Cc1[nH]cnc1/C=C1\SC(N2CCCCC2)=NC1=O the growth was 114% (inactive). COc1cccc(-c2nc3cc(NC(=O)c4ccc(Cl)c(C#N)c4)ccc3o2)c1 was tested, and the growth was 28.9% (inactive). N#Cc1ccc(-c2csc(Nc3ccc4nc5n(c(=O)c4c3)CCC5)n2)cc1 was tested, and the growth was 109% (inactive).

Source: PubChem BioAssay (NCI)
